Measurements from PubChem BioAssay (NCI).
About 83,000 compounds went through this panel and 20% of them were active in at least one assay; those are over-represented in the sample as a whole.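 The endpoint reported here, percent growth, reads 100 for growth as untreated, 0 for no net growth and -100 for all cells dead.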 Values without a mark were called inactive. The source made the active and inactive calls. The calls were made as follows: active = growth percent below 10; inactive = the rest.

Tests used:
Test in all cases: NCI-60 one-dose screen, 48 h (100 = growth as untreated, 0 = no growth, -100 = all killed)
Conditions in all cases: 10 µM unless noted
[1] = test system: SK-MEL-2 melanoma
[2] = test system: EKVX NSCLC
[3] = test system: SN12C renal
[4] = test system: UO-31 renal
[5] = test system: TK-10 renal
[6] = test system: ACHN renal
[7] = test system: CAKI-1 renal
[8] = test system: A498 renal
[9] = test system: CCRF-CEM leukemia
[10] = test system: MOLT-4 leukemia

C/C(=N\O)c1ccc(Cl)cc1
growth [1]: 120% | growth [2]: 103% | growth [3]: 99% | growth [4]: 91.4% | growth [5]: 107% | growth [6]: 105% | growth [7]: 96.9% | growth [8]: 111% | growth [9]: 118% | growth [10]: 86.3%

C=CCOC(=O)Nc1cccn([C@H](Cc2ccccc2)C(=O)NCCC(C)C)c1=O
growth [1]: 115% | growth [2]: 104% | growth [3]: 98.7% | growth [4]: 88.7% | growth [5]: 111% | growth [6]: 103% | growth [7]: 89.8% | growth [8]: 114% | growth [9]: 77.1% | growth [10]: 93.6%

COc1ccc(Nc2ncc(Br)c(NCCCNC(=O)c3cccs3)n2)cc1
growth [1]: 46.8% | growth [2]: 55.6% | growth [3]: 21.5% | growth [4]: -0.36% (active) | growth [5]: 24.3% | growth [6]: 21.3% | growth [7]: 16.2% | growth [8]: 51.7% | growth [9]: 16.3% | growth [10]: 19.5%

O=S(=O)(NCCCNc1nccc(-c2c(-c3ccc(F)c(O)c3)nc3occn23)n1)c1ccc(Cl)cc1
growth [1]: 25.6% | growth [2]: 65.6% | growth [3]: 59.5% | growth [4]: 36.4% | growth [5]: 103% | growth [6]: 56.3% | growth [7]: 41.7% | growth [8]: 84.9% | growth [9]: 47.9% | growth [10]: 48.9%

N#Cc1ccc(O)c(C2=NCC(c3cccc(Oc4ccccc4)c3)O2)c1 (stereo not given)
growth [1]: 7.46% (active) | growth [2]: 24% | growth [3]: 33.3% | growth [4]: -6.42% (active) | growth [5]: 3.38% (active) | growth [6]: 17.5% | growth [7]: 6.87% (active) | growth [8]: 50.9% | growth [9]: 14.4% | growth [10]: -0.248% (active)

C=C(C)[C@@H]1CC[C@]2(C(=O)O)CC[C@]3(C)[C@H](CC[C@@H]4[C@@]5(C)CCC(NC(=O)c6cccc(OC(C)=O)c6OC(C)=O)C(C)(C)[C@@H]5CC[C@]43C)[C@@H]12 (stereo not given in full)
growth [1]: 14.9% | growth [2]: 2.51% (active) | growth [3]: 12.5% | growth [4]: -39% (active) | growth [5]: 19.7% | growth [6]: 3.98% (active) | growth [7]: 3.74% (active) | growth [8]: -21.9% (active) | growth [9]: 10.4% | growth [10]: 8.43% (active)

CCc1ccccc1-n1c(-c2ccc(OC)cc2)cc(-c2ccc(OC)cc2)c(C#N)c1=O
growth [1]: 90.2% | growth [2]: 94.1% | growth [3]: 89.8% | growth [4]: 88.3% | growth [5]: 97.2% | growth [6]: 61.6% | growth [7]: 77.9% | growth [8]: 69.5% | growth [9]: 127% | growth [10]: 133%

COc1ccc(C/C(C)=C(\c2ccc(Cl)cc2)c2ccc(OCCN3CCCCC3)cc2)cc1
growth [1]: 97% | growth [2]: 102% | growth [3]: 94.3% | growth [4]: 73.9% | growth [5]: 97% | growth [6]: 92.3% | growth [7]: 86.9% | growth [8]: 120% | growth [9]: 90.1% | growth [10]: 75.4%

CC(=O)O[C@@H]1C[C@]2(C(C)C)O[C@@]1(C)[C@@H]1CCC(C)=C1[C@@H]2OC(=O)/C=C/c1ccccc1
growth [1]: 89.7% | growth [2]: 83.5% | growth [3]: 48.4% | growth [4]: 60.5% | growth [5]: 95.4% | growth [6]: 34.6% | growth [7]: 71.3% | growth [8]: -4.32% (active) | growth [9]: 84.9% | growth [10]: 83.8%

COc1cc(-c2cncn2-c2ccc(-c3nc4ccc(F)cc4s3)cc2)ccc1F
growth [1]: 37.7% | growth [2]: 95.8% | growth [3]: 94.7% | growth [4]: 71.9% | growth [5]: 92.1% | growth [6]: 3.23% (active) | growth [7]: 25.7% | growth [8]: 74.5% | growth [9]: 81.5% | growth [10]: 63.6%

Nc1ncnc2c1N=C(c1ccc(Br)cc1)CC(c1cccc(Nc3ccnc4cc(C(F)(F)F)ccc34)c1)N2 (stereo not given)
growth [1]: 68.5% | growth [2]: 44.4% | growth [3]: 70.6% | growth [4]: 47.2% | growth [5]: 102% | growth [6]: 80% | growth [7]: 56.2% | growth [8]: 63% | growth [9]: 34.3% | growth [10]: 16.8%

c1cnc2c(-c3nc4ccc5[nH]ncc5c4c4c3CCCC4)c[nH]c2c1
growth [1]: 58.5% | growth [2]: 49.5% | growth [3]: 27.4% | growth [4]: 43.7% | growth [5]: 50.1% | growth [6]: 27.1% | growth [7]: 57% | growth [8]: 64.2% | growth [9]: 11.4% | growth [10]: 5.62% (active)
